The source made the active and inactive calls.
What was measured:
[1] = small molecules captured by biotinylated probe aFSTL3 – biochemical, small-molecule microarray, fluorescence 635/667, stem cell growth factor project, primary screen (AID 1064); details: higher = more signal;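 note: measures binding of the biotinylated anti-FSTL3 antibody to printed compounds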
[2] = binders from COS7 lysate, DM2A8 probe, primary screen, torsin A project, cell lysate, small-molecule microarray, fluorescence 635/667 (AID 1065); details: higher = more signal, COS7 lysate expressing mutant human TOR1A
[3] = small molecules captured by biotinylated probe aFGF2 – biochemical, small-molecule microarray, fluorescence 635/667, stem cell growth factor project, primary screen (AID 1067); details: higher = more signal;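 note: measures binding of biotinylated aFGF2 protein to printed compounds on slides; z-score merges feature fluorescence and signal-to-noise across triplicate slides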
[4] = small molecules captured by biotinylated probe aFGF10 – biochemical, small-molecule microarray, fluorescence 635/667, stem cell growth factor project, primary screen (AID 1071); details: higher = more signal;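 note: score merges 667 nm spot intensity and signal to noise from triplicate slides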
[5] = molecular target: Neurogenic locus notch homolog protein 2 (Homo sapiens) (UniProt Q04721); assay: small molecules binding Notch2 protein – biochemical, small-molecule microarray, 635 nm fluorescence, stem cell growth factors, primary screen (AID 1073); details: higher = more signal
[6] = molecular target: Pro-neuregulin-1, membrane-bound isoform (Homo sapiens) (UniProt Q02297); assay: small molecules binding neuregulin-1 protein – biochemical, small-molecule microarray, fluorescence 635/667, psychiatric disease protein project, primary screen (AID 1075); details: NRG1 binding, 635 nm fluorescence, higher = more signal;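 note: score combines 667 nm spot fluorescence with signal to noise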
Chain of Pro-neuregulin-1, membrane-bound isoform (Homo sapiens) (Q02297 whole entry, looked up, the tested form may be a part, canonical isoform): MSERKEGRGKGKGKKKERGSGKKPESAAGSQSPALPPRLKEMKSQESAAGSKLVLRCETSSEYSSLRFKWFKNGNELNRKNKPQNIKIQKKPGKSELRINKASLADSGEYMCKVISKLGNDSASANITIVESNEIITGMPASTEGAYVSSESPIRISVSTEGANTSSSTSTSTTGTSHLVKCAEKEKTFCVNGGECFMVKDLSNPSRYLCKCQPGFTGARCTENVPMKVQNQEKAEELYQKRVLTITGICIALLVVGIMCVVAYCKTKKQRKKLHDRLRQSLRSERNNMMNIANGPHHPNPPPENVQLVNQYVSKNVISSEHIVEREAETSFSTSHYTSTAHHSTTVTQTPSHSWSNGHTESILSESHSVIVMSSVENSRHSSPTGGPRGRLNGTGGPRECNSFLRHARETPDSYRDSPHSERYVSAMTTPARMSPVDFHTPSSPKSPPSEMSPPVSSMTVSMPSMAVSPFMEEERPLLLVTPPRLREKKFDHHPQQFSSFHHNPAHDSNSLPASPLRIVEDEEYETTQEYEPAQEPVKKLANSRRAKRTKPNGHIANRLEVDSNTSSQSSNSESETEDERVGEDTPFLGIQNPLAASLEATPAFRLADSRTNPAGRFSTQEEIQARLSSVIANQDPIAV

[7] = test system: Neuregulin-1 EGF-like domain; assay: small molecules binding NRG1 EGF domain – biochemical, small-molecule microarray, 635 nm fluorescence, primary screen (AID 1081); details: higher = more signal;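 note: binding of the protein to compounds printed on small-molecule microarray slides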
[8] = FRG1 expression reporter modulators in myotubes – cell-based, C2C12 myotubes, firefly/Renilla luciferase, luminescence, FRG1 inhibition for FSHD, primary screen (AID 1084); details: FRG1 promoter luciferase, higher = more signal, called active from +8 up or from −8 down
[9] = small molecules captured by biotinylated probe aFST – biochemical, small-molecule microarray, fluorescence 635/667, stem cell growth factor project, primary screen (AID 1086); details: higher = more signal;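 note: score merges 667 nm fluorescence with signal-to-noise of each printed compound spot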
[10] = binders of probe aHhip on microarray, primary screen, stem cell growth factor project, biochemical, small-molecule microarray, fluorescence 635/667 (AID 1087); details: higher = more signal;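 note: score merges spot fluorescence at 667nm with spot signal to noise ratio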
[11] = test system: PRMT1 (protein arginine N-methyltransferase 1); assay: small molecules binding arginine methyltransferase PRMT1 – biochemical, small-molecule microarray, 635 nm fluorescence, primary screen (AID 1088); details: higher = more signal;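 note: binding of Prmt1 protein to compounds spotted on small-molecule microarray slides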
[12] = growth effects on S. cerevisiae YJM789 – YJM789 clinical isolate, OD600, 24 h, basal, primary screen (AID 1089); details: higher = more signal, called active from +8 up or from −8 down;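 note: growth of clinical yeast isolate S. cerevisiae YJM 789 seeded 1000 cells per well; test concentration not given here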
[13] = S. pombe growth modifiers, basal conditions – strain 972, OD600, 24 h, no modulator, primary screen (AID 1090);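 note: basal condition with compound alone and no growth modifier present; test concentration not given here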; details: S. pombe 972 growth, higher = more signal, called active from +8 up or from −8 down
[14] = budding yeast growth modifiers under rapamycin – strain BY4716, OD600, 96 h, primary screen (AID 1091); note: test concentration not given here; details: S. cerevisiae BY4716 + rapamycin, higher = more signal, called active from +8 up or from −8 down
[15] = molecular target: Torsin-1A-interacting protein 2 (Homo sapiens) (UniProt Q8NFQ8); assay: small molecules binding lysate-expressed LULL1 – cell lysate, human LULL1 lysate, 635/667 nm fluorescence, primary screen (AID 1092); details: small-molecule microarray, hLULL1 lysate binding, 635 nm fluorescence; higher = more signal;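 note: probe is lysate of COS7 cells overexpressing human LULL1; score merges per-feature 667 nm fluorescence with signal-to-noise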
Chain of Torsin-1A-interacting protein 2 (Homo sapiens) (Q8NFQ8 whole entry, looked up): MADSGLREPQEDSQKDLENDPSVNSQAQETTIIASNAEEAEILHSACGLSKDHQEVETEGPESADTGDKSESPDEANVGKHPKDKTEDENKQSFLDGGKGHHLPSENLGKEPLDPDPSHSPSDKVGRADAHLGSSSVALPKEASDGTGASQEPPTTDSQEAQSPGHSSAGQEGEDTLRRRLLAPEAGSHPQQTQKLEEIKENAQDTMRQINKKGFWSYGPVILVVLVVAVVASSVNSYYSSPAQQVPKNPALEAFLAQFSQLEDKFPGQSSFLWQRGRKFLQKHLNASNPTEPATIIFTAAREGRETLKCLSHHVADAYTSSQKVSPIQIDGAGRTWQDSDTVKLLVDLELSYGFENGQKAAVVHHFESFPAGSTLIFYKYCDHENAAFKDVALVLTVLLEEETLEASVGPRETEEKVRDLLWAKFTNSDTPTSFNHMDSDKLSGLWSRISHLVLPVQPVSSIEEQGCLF

[16] = optical density change of DRC41 E. coli – strain DRC41, OD650, 24 h, E. coli filamentation project, primary screen (AID 1093);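 note: MC1000 strain lacking acrAB efflux and sulA so SOS filamentation is blocked; test concentration not given here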; details: E. coli DRC41 growth, higher = more signal, called active from +8 up or from −8 down
[17] = probe aLefty2 binding to arrayed compounds – biochemical, biotinylated probe, 635/667 nm fluorescence, primary screen (AID 1094); details: small-molecule microarray, higher = more signal;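 note: score merges spot fluorescence near 667 nm with spot signal-to-noise ratio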
[18] = test system: Noggin (protein binding on small-molecule microarray); assay: small molecules binding Noggin protein – biochemical, 635/667 nm fluorescence, primary screen (AID 1095); details: 635 nm fluorescence, higher = more signal;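 note: score merges 667 nm feature fluorescence with signal to noise over triplicate slides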
[19] = molecular target: Neurogenic locus notch homolog protein 3 (Homo sapiens) (UniProt Q9UM47); assay: small molecules binding NOTCH3 protein – biochemical, 635/667 nm fluorescence, primary screen (AID 1096); details: small-molecule microarray, 635 nm fluorescence, higher = more signal
Chain of Neurogenic locus notch homolog protein 3 (Homo sapiens) (Q9UM47 whole entry, looked up): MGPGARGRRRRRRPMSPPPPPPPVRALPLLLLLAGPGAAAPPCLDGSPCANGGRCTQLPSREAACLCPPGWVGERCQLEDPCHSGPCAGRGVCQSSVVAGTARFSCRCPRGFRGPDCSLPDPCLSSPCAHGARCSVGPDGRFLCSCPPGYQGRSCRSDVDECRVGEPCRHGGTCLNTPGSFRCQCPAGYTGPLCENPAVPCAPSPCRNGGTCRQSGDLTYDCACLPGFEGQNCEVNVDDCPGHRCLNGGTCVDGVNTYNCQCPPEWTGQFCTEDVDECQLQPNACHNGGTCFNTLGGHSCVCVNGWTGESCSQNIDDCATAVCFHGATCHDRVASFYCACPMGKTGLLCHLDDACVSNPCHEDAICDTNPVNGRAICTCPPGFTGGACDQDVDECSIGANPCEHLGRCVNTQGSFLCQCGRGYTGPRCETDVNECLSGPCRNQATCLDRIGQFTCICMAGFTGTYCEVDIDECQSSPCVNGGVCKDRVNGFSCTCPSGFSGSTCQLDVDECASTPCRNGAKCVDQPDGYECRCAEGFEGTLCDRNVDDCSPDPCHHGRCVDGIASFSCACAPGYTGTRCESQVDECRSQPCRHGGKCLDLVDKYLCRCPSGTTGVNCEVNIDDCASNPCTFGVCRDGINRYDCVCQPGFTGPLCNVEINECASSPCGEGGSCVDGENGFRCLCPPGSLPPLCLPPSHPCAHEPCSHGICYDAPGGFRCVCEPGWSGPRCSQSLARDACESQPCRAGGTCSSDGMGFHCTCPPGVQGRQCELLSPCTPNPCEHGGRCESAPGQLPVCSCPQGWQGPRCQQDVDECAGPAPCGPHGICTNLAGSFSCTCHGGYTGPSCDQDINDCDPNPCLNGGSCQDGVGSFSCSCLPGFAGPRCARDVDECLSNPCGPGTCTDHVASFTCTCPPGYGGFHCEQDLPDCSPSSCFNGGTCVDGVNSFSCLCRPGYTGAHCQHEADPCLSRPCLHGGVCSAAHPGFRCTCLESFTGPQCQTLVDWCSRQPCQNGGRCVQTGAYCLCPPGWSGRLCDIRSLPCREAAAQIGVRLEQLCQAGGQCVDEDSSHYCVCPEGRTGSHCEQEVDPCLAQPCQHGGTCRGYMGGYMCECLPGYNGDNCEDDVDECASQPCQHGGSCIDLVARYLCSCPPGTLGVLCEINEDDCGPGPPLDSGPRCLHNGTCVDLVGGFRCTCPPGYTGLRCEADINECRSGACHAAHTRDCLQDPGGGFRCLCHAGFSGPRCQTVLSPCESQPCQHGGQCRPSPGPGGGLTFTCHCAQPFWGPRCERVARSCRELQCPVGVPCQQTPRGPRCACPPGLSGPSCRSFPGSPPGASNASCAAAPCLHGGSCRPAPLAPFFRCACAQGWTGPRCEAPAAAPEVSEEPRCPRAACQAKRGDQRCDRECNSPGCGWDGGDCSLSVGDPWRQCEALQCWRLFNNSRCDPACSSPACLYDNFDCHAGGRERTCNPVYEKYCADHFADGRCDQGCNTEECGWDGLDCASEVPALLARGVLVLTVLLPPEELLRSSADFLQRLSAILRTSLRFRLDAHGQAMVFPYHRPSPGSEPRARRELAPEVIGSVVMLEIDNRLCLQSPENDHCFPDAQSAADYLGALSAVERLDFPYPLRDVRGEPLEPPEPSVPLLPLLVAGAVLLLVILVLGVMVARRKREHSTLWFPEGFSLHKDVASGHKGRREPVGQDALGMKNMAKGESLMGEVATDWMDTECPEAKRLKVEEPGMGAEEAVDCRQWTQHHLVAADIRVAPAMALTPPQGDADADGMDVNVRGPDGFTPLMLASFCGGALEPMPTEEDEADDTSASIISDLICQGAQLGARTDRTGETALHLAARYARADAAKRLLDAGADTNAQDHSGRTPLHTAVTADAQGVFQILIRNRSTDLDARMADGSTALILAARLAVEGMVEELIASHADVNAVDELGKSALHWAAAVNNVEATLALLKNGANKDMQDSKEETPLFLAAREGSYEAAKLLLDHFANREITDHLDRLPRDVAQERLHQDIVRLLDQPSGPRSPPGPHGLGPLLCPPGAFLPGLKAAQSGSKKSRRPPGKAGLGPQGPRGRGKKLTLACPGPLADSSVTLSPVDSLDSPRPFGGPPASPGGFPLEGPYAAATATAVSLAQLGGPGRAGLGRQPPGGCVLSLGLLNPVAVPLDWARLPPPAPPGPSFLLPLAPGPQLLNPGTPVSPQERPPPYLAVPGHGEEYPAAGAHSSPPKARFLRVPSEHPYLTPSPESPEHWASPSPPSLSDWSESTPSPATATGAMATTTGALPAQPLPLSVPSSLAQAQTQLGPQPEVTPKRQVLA

[20] = probe aEGFR binding to arrayed compounds – biochemical, biotinylated probe, 635/667 nm fluorescence, primary screen (AID 1097); details: small-molecule microarray, higher = more signal;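 note: probe is a biotinylated anti-EGFR antibody binding compounds printed on slides; score combines fluorescence near 667 nm and signal to noise of each spot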

Compound | composite z-score [1] | composite z-score [2] | composite z-score [3] | composite z-score [4] | composite z-score [5] | composite z-score [6] | composite z-score [7] | z-score [8] | composite z-score [9] | composite z-score [10] | composite z-score [11] | z-score [12] | z-score [13] | z-score [14] | composite z-score [15] | z-score [16] | composite z-score [17] | composite z-score [18] | composite z-score [19] | composite z-score [20]
CCCCC(=C=CC[C@@H](O)c1ccc(OCCO)cc1)C[C@@H](O)c1ccccn1 | -0.0136 | 1.23 | -0.0473 | 0.314 | 0.0751 | 0.0517 | 1.15 | -0.838 (inactive) | 0.111 | 0.16 | 1.02 | -0.374 (inactive) | -1.07 (inactive) | -0.689 (inactive) | 1.18 | 0.774 (inactive) | -0.0825 | 0.888 | 0.409 | -0.0787
COCCOC(=O)N1C(=O)[C@@]2(c3cc(C#CCCO)ccc31)[C@H](C(=O)N1CCc3cc(OC)c(OC)cc3C1)[C@H]1C(=O)O[C@H](c3ccccc3)[C@H](c3ccccc3)N1[C@@H]2c1ccccc1OCCO | -0.327 | 0.255 | -0.0336 | 1 | 1.47 | 0.317 | 1.19 | -0.742 (inactive) | 0.0205 | -0.111 | 1.55 | 2.65 (inactive) | 1.65 (inactive) | 3.88 (inactive) | 2.81 | 0.156 (inactive) | -0.0159 | 1.81 | 1.1 | -0.0564
C=CCNC(=O)[C@H]1[C@@H]2C(=O)O[C@@H](c3ccccc3)[C@@H](c3ccccc3)N2[C@@H](c2ccccc2OCCO)[C@]12C(=O)N(C(=O)OCCOC)c1ccccc12 | 0.041 | 0.3 | -0.0226 | 0.832 | 0.716 | 1.54 | 1.13 | -2.27 (inactive) | 0.186 | 0.0623 | 1.51 | 1.5 (inactive) | 2.05 (inactive) | 5.15 (inactive) | 2.78 | -0.513 (inactive) | -0.196 | 0.786 | 1.12 | -0.0828
NC(=O)NCC#Cc1ccc2c(c1)[C@]1(C(=O)N2)[C@H](C(=O)Nc2nc3ccccc3s2)[C@H]2C(=O)O[C@H](c3ccccc3)[C@H](c3ccccc3)N2[C@@H]1c1ccc(OCCO)cc1 | 0.155 | -0.164 | 0.0526 | 0.331 | 0.614 | -0.029 | -0.895 | 2.13 (inactive) | 0.99 | -0.347 | -0.006 | 1.83 (inactive) | 1.87 (inactive) | 2.18 (inactive) | 0.963 | 0.976 (inactive) | -0.0616 | 0.479 | 0.353 | -0.138
CC(c1ccccc1)C(O)C1C=CC2C(=O)N(c3ccccc3)C(=O)C2N1Nc1ccc(C#N)cc1 (stereo not given) | -0.177 | 0.358 | 0.255 | 0.752 | 1.59 | 1.91 | 1.34 | -0.948 (inactive) | 1.42 | 0.0139 | 1.55 | -2.46 (inactive) | 1.16 (inactive) | 37.9 (active) | 3.88 | 0.939 (inactive) | 0.123 | 0.562 | 1.04 | 0.066
O=C1NC(=O)C2C1C=CC(C(O)c1ccc(F)cc1)N2Nc1ccccn1 (stereo not given) | 0.22 | 0.472 | -0.0634 | 0.354 | 0.999 | 0.906 | 0.957 | 0.632 (inactive) | 0.0731 | -0.284 | 0.477 | 0.128 (inactive) | 0.42 (inactive) | 0.333 (inactive) | 2.64 | -1.83 (inactive) | -0.103 | -0.0682 | -0.0883 | -0.0271
COCCOC(=O)N1C(=O)[C@@]2(c3cc(C#Cc4ccc(OC)cc4)ccc31)[C@H](c1ccc(OCCO)cc1)N1[C@H](c3ccccc3)[C@H](c3ccccc3)OC(=O)[C@H]1[C@@H]2C(=O)N1CCCCCCC1 | 2.51 | 0.351 | 0.684 | 0.315 | 0.753 | 1.52 | 1.01 | -0.531 (inactive) | 2.75 | 2.59 | 1.49 | -1.32 (inactive) | -0.0066 (inactive) | 3.2 (inactive) | 3.3 | 0.106 (inactive) | 1.45 | 2.09 | 0.955 | 0.882
CN1C(=O)[C@]2(CCC(=O)OC(C)(C)C)N=C(c3ccc(OCCCO)cc3)O[C@@H]2c2ccccc21 | 0.229 | 0.326 | 0.0458 | 0.182 | 0.428 | 1.8 | 1.35 | 0.518 (inactive) | 0.898 | 0.21 | 1.55 | 0.494 (inactive) | -0.243 (inactive) | 0.872 (inactive) | 3.06 | 0.95 (inactive) | 0.0079 | 1.9 | 1.13 | -0.04
C=CCOC(=O)[C@H]1[C@@H]2C(=O)O[C@@H](c3ccccc3)[C@@H](c3ccccc3)N2[C@@H](c2ccc(OCCOC(=O)[C@@H]3C[C@@H]4C(=O)N[C@@H](CC(C)C)C(=O)N4[C@@H]3c3ccc(O)cc3)cc2)[C@]12C(=O)Nc1ccc(I)cc12 | -0.185 | 0.246 | -0.158 | -0.0479 | 0.672 | 1.33 | 1.29 | -1.13 (inactive) | -0.0054 | 0.15 | 1.58 | -3.69 (inactive) | 0.698 (inactive) | 3.36 (inactive) | 2.44 | 0.452 (inactive) | -0.103 | 1.23 | 0.752 | 0.006
O=C1OCCC=C[C@H]2OC34C=CCN(CCN5CCOCC5)C(=O)[C@H]3N(CCCO)C(=O)[C@@H]4C12 (stereo not given in full) | -0.0143 | -2.48 | -0.14 | -0.776 | -0.956 | 0.399 | -0.873 | 0.122 (inactive) | -0.272 | -0.0994 | 0.0132 | -0.728 (inactive) | -1.14 (inactive) | 0.229 (inactive) | 2.98 | 0.922 (inactive) | -0.257 | -0.293 | 0.329 | -0.166

Reference: PubChem BioAssay
